PubChem BioAssay (Tox21)
The source made the active and inactive calls. The call rests on the fitted dose curve; in most records, active means well fitted curve in the direction sought with a large enough effect in the repeat runs; inconclusive means weak or mixed curves; inactive means flat fitted curve, though single readings scatter.

Assay: qHTS assay to test for compound auto fluorescence at 460 nm (blue) in HEK293 cell free culture (AID 720681)
Settings: cell-free medium, autofluorescence 405/460 nm (blue); series mostly up to 91.3 µM; fluorescence, % of fluorescent control: at the top concentration
Excerpt: U.S. Tox21 Program National Center for Advancing Translational Sciences [NCATS] NIH Chemical Genomics Center [NCGC] U.S. Environmental Protection Agency [EPA] National Institutes of Environmental Health Sciences [NIEHS] National Toxicology Program [NTP] U.S. Food and Drug Administration [FDA] Tox21 Assay Overview: Compound auto fluorescence often interferes with screening of the compound library against various biological targets and signaling pathways. Some of these compounds may have fluorophoric properties. Such properties may interfere with the assay outputs resulting in false positives and/or negatives. To decrease such complications and ensure the compound activities are relevant in terms of biological response, the Tox21 10K compound library was screened for auto fluorescence. From the fluorophores used as reporter signals in our screening assays, the auto fluorescence equivalencies of compounds against three fluorophores have been evaluated: Triamterene, Fluorescein and Rose Bengal sodium for blue, green and red fluorescence, respectively. The fluorescence intensities were measured using Excitation/Emission wavelengths at 405/460nm, 485/535nm and 540/590nm for blue, green and red labels, respectively. This assay includes the blue fluorescence data.
Tox21 Assay Protocol Summary: 5 uL of culture medium (DMEM containing 10% FBS) per well was dispensed into black wall/clear bottom 1536-well plates using a Multidrop Combi Dispenser (ThermoFisher Scientific, Waltham, MA). After 23 nL compound or DMSO vehicle was transferred into assay plate by a pintool work station (Kalypsys, San Diego, CA), fluorescence intensities in the assay plates were measured by an Envision (PerkinElmer, Shelton, CT) plate reader using three labels for measuring blue, green and red fluorescence at […] 460, 535 and 590nm respectively.
On the % scale 0 is the no-effect control and ±100 the full control effect.

Compound	fluorescence, % of fluorescent control	outcome
CC(C)OC(=O)C(C)N(C(=O)c1ccccc1)c1ccc(F)c(Cl)c1 (stereo not given)	0.612% (inactive)	–
CCOC(=O)C1=C[C@]2(CC)CCCN3CCc4c(n1c1ccccc41)[C@@H]32	0.714% [at 46 µM] (inactive)	–
CN(C)c1ccc(CCO)cc1	-0.0013% (inactive)	–
NCC(=O)O	0.0609% [at 46 µM] (inactive)	–
CCCCC/C=C\C/C=C\CCCCCCCC(=O)NC(C)c1ccccc1 (stereo not given)	-0.0067% [at 46 µM] (inactive)	–
O=C(O)C1(C(=O)Nc2ccc(Cl)cc2Cl)CC1	0.0455% (inactive)	–
CCCCCCCC/C=C\CCCCCCCC(=O)OCC	0.0117% (inactive)	–
NCc1ccccc1Sc1ccccc1CO	0.0257% [at 46 µM] (inactive)	–
CN(C)CCN(Cc1ccc(Cl)cc1)c1ccccn1	-0.0429% [at 18.6 µM] (inactive)	–
O=C(OCCCCCCOC(=O)c1ccccc1)c1ccccc1	-0.008% (inactive)	–
C[C@H]1C[C@H]2[C@@H]3CCC4=CC(=O)C=C[C@]4(C)[C@@]3(Cl)[C@@H](O)C[C@]2(C)[C@@]1(O)C(=O)CO	0.0247% [at 46 µM] (inactive)	–
COc1ccc(C(=O)N2CCN(CC(=O)N3CCOCC3)CC2)cc1	0.0089% [at 46 µM] (inactive)	–
CCN(CC)c1ccc2c(-c3ccccc3C(=O)O)c3ccc(=[N+](CC)CC)cc-3oc2c1	0.657% (inactive)	–
CC(CC=O)c1ccccc1 (stereo not given)	-0.135% (inactive)	–
CC(C)(C)Cl	0.0519% [at 95.7 µM] (inactive)	–
CNCCCN1c2ccccc2CCc2ccccc21	0.0048% [at 18.6 µM] (inactive)	–
Cc1ccccc1S(=O)(=O)O	0.169% [at 95.7 µM] (inactive)	–
C=CC(=O)OCCOCCOC(=O)C=C	-0.131% (inactive)	–
Clc1ccc(Cn2c(CN3CCCC3)nc3ccccc32)cc1	-0.0089% [at 18.6 µM] (inactive)	–
CCN(CC)CCNc1ccc(CNC=O)c2sc3ccc(OC)cc3c(=O)c12	-0.143% (inactive)	–

Compound	fluorescence, % of fluorescent control	outcome
C/C=C/C(=O)CC	0.0584% [at 18.6 µM] (inactive)	–
O=C1OC(CN2CCOCC2)CN1/N=C/c1ccc([N+](=O)[O-])o1 (stereo not given)	-0.128% [at 18.6 µM] (inactive)	–
CN(C)C(=O)NC1(c2ccccc2)CCN(CC[C@@]2(c3ccc(F)c(F)c3)CN(C(=O)c3ccccc3)CCO2)CC1	-0.0221% (inactive)	–
Cc1cccc(Nc2ccccc2)c1	-0.0406% (inactive)	–
COc1cc(Cl)c(OC)cc1N	0.102% (inactive)	–
COc1cccc(N(C)C(=S)Oc2ccc3c(c2)CCCC3)n1	-0.0168% [at 46 µM] (inactive)	–
N=c1ccn2c(n1)O[C@H]1[C@H](O)[C@@H](CO)O[C@H]12	–	inactive
O=C(Nc1ccc(S(=O)(=O)N2CCOCC2)cc1)c1cc(Cl)ccc1NS(=O)(=O)c1ccc(Cl)s1	2.31% [at 46 µM] (inactive)	–
CCCCCCCCCCO[C@@H]1O[C@H](CO)[C@@H](O)[C@H](O)[C@H]1O	-0.0201% (inactive)	–
COc1cc(C(=O)OCCCN2CCCN(CCCOC(=O)c3cc(OC)c(OC)c(OC)c3)CC2)cc(OC)c1OC	-0.0219% [at 46 µM] (inactive)	–
O=C1CCCCCCCCCCCC(=O)OCCO1	-0.391% (inactive)	–
C/C=C/C=C/CO	-0.141% (inactive)	–
CCOC(=O)Cc1cccc2ccccc12	0.0068% (inactive)	–
CCCCC	–	inactive
CN1CCN(C(c2ccccc2)c2ccccc2)CC1	-0.0336% [at 18.6 µM] (inactive)	–
O=C(CS)Nc1ccccc1	0.0266% [at 46 µM] (inactive)	–
CCCCOC(=O)CCCCCCCC(=O)OCCCC	-0.0053% (inactive)	–
CCOC(=O)c1cccnc1	-0.123% [at 46 µM] (inactive)	–
CC[N+]1(CC)CCC(=C(c2ccccc2)c2ccccc2)C1C (stereo not given)	-0.0482% [at 46 µM] (inactive)	–
COc1ccc(-c2nc3ccc(C4=NNC(=O)CC4C)cc3[nH]2)cc1 (stereo not given)	-0.0518% [at 46 µM] (inactive)	–
